According to PubChem BioAssay (NCATS):
“And” between values parts separate entries of the source, which are not always exact repeats. Equal values may be shown once. Results filed as inconclusive are left out. Entries that show only a call come without a potency. The source holds several records for some structures; these can differ, active in one and inactive in another. The source made the active and inactive calls. Calls come from the whole dose curve; as a rule, active = well fitted curve in the direction sought with a large enough effect; inconclusive = small, poorly fitted or top-dose-only effect, or another doubt; inactive = no such curve, though single readings can be large; an effect the other way counts as inactive or inconclusive.

How the values were obtained:
[1] = target: Cytochrome P450 2C9 (Homo sapiens) (UniProt P11712); test: qHTS Assay for Inhibitors and Substrates of Cytochrome P450 2C9 (AID 883); conditions: recombinant CYP2C9, luciferin-H luminescence, 60 min; series mostly up to 11.4 µM; note: nearly all actives have a fitted effect of over 60% in size; note: potency is the fitted concentration of half-maximal effect
Outline: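 Signal: luciferase luminescence reporting luciferin produced by CYP2C9. Conditions: 10nM enzyme, Luciferin-H 100uM at KM, 25mM KPO4, 37C, 60 min NADPH-driven reaction. Reference: 57uM sulphaphenazole as 100% inhibition.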

[2] = target: Cytochrome P450 3A4 (Homo sapiens) (UniProt P08684); test: qHTS Assay for Inhibitors and Substrates of Cytochrome P450 3A4 (AID 884); conditions: recombinant CYP3A4, Luciferin-PPXE luminescence; series mostly up to 57.1 µM; note: nearly all actives have a fitted effect of over 50% in size; note: potency is the fitted concentration of half-maximal effect
Outline: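 20 nM human CYP3A4 with 25 uM Luciferin-PPXE (at KM) in 200 mM KPO4, preincubated 10 min with compound; NADPH regeneration started a 60 min RT reaction. Luciferin detected by luminescence, normalized to 57 uM ketoconazole as full inhibition.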

[3] = target: Cytochrome P450 2D6 (Homo sapiens) (UniProt P10635); test: qHTS Assay for Inhibitors and Substrates of Cytochrome P450 2D6 (AID 891); conditions: recombinant CYP2D6, luciferin-ME EGE luminescence; series mostly up to 11.4 µM;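 note: luciferin methyl ether substrate demethylated by CYP2D6 with NADPH regeneration; nearly all actives have a fitted effect of over 60% in size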
Outline: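 Human CYP2D6 (5 nM) with 30 uM Luciferin-ME EGE (at Km) in 100 mM KPO4, compound preincubated 10 min, then NADPH regeneration system for 60 min at room temperature. Luciferin read by luminescence; normalized to 1.43 uM quinidine.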

[4] = target: Cytochrome P450 2C19 (Homo sapiens) (UniProt P33261); test: qHTS Assay for Inhibitors and Substrates of Cytochrome P450 2C19 (AID 899); conditions: recombinant CYP2C19, luciferin-H EGE luminescence; series mostly up to 11.4 µM; note: nearly all actives have a fitted effect of over 60% in size; note: potency is the fitted concentration of half-maximal effect
Outline: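 Signal comes from luciferase acting on luciferin released by CYP2C19-mediated hydroxylation of Luciferin-H EGE, 10uM (KM). Assay mix: 5nM enzyme, 50mM KPO4; 60 min at 37C with NADPH regeneration. Data normalized against 57uM ketoconazole.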

[5] = target: Cytochrome P450 3A4 (Homo sapiens) (UniProt P08684); test: qHTS Assay for Activators of Cytochrome P450 3A4 (AID 885); conditions: recombinant CYP3A4, Luciferin-PPXE luminescence, 60 min; series mostly up to 57.1 µM; note: nearly all actives have a fitted effect of over 65% in size
Outline: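 Quantitative HTS format: compounds preincubated with 20nM human CYP3A4 and Luciferin-PPXE substrate at KM, reaction started by NADPH regeneration, stopped after 60 min, luciferase luminescence read 20 min later.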

Chain of Cytochrome P450 2D6 (Homo sapiens) (P10635 whole entry, looked up): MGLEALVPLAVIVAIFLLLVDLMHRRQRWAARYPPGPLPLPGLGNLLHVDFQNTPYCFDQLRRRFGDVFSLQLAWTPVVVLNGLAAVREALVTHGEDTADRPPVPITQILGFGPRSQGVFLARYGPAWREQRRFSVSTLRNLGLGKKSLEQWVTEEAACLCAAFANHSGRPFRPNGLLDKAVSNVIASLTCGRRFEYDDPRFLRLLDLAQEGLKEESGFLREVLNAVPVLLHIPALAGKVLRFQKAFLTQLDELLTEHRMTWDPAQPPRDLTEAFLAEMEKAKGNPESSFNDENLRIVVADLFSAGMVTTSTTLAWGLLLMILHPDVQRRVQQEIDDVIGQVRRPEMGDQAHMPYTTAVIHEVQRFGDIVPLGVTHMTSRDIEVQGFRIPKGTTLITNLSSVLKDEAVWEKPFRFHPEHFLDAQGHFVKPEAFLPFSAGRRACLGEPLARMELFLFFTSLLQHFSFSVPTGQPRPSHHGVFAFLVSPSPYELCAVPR
Chain of Cytochrome P450 2C9 (Homo sapiens) (P11712 whole entry, looked up): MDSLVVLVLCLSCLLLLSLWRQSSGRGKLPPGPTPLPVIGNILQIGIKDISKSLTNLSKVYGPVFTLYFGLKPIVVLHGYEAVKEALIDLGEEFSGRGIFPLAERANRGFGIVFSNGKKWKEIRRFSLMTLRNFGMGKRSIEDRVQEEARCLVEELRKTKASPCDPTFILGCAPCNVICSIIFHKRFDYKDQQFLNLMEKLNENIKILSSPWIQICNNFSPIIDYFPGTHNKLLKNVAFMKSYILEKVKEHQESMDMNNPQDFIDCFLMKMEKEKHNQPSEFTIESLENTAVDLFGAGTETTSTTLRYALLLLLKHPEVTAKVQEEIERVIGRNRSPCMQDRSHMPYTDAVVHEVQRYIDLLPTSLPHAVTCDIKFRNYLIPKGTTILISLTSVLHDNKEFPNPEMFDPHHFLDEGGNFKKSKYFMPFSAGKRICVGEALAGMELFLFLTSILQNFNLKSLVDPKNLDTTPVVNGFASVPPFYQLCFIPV
Chain of Cytochrome P450 3A4 (Homo sapiens) (P08684 whole entry, looked up): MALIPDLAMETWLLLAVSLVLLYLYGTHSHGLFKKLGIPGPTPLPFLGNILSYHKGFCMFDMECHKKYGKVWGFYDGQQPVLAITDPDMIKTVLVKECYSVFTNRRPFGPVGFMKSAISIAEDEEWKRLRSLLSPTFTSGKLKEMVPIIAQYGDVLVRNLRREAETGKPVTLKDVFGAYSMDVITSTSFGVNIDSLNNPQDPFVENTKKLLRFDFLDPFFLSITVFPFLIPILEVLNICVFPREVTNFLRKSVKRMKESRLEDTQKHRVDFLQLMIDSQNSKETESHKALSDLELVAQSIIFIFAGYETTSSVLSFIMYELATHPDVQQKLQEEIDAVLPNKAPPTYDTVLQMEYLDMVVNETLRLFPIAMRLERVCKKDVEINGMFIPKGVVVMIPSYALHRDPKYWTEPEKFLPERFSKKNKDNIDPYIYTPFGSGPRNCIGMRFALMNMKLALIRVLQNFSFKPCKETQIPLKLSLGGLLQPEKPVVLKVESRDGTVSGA
Chain of Cytochrome P450 2C19 (Homo sapiens) (P33261 whole entry, looked up): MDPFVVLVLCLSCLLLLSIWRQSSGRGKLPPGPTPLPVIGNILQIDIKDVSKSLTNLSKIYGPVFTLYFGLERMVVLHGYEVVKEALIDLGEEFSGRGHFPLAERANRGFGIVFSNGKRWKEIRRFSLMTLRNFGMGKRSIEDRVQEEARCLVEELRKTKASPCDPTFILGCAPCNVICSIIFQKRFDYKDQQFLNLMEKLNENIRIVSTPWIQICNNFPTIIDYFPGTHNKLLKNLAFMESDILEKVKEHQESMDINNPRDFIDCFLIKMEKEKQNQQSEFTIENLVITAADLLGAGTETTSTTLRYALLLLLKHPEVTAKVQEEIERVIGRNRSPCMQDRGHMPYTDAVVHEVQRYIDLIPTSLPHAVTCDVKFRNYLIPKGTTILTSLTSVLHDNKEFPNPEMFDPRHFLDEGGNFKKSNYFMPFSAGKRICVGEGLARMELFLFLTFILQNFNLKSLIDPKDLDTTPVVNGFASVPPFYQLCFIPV

SMILES	Potency [1]	activity change, negative = inhibition [2]	Potency [3]	Potency [4]	Potency [2]	activity change, positive = activation [5]
Cc1cc(=O)oc2cc(OC3C=CC(C#CC(C)(C)C)OC3CO)ccc12 (stereo unspecified)	inactive	-2.04% [at 11.4 µM] (inactive)	inactive	inactive	–	–
OCC1OC(c2ccccc2)C=CC1Oc1cc(Cl)cc(Cl)c1 (stereo unspecified)	inactive	5.16% [at 11.4 µM] (inactive)	inactive	–	–	–
CC1(C)OC(C(O)(c2ccccc2)c2ccccc2)C(C(O)(c2ccccc2)c2ccccc2)O1 (stereo unspecified)	inactive	–	inactive	inactive	2.51 µM (active)	–
CC(C)CC1OCCC=CC1C (stereo unspecified)	inactive	-2.57% [at 11.4 µM] (inactive)	inactive	inactive	–	–
COC(=O)NC(c1ccccc1)[C@@]1(C(=O)OC)CCCC1=O (stereo partly specified)	inactive	-15.7% [at 11.4 µM] (inactive)	inactive	inactive	–	–
CC1CCC2C(=O)N3C(CCC(C)C3c3ccc(-c4ccco4)cc3)C(=O)N2C1c1ccc(-c2ccco2)cc1 (stereo unspecified)	inactive	-11.9% [at 11.4 µM] (inactive)	inactive	inactive	–	–
CC1(C)Oc2cc3c(cc2O1)OC(C)(C)O3	inactive	-26.4% [at 11.4 µM] (inactive)	inactive	inactive	–	–
Cc1ccc(OC2C(O)COC2/C=C/C#Cc2ccc(C(C)(C)C)cc2)cc1 (stereo unspecified)	inactive	-23% [at 11.4 µM] (inactive) and -25.5% [at 11.4 µM] (inactive)	inactive	inactive	–	–
COC(=O)NC(CC(C)=O)c1ccco1 (stereo unspecified)	inactive	-19.2% [at 11.4 µM] (inactive)	inactive	inactive	–	–
CCN1C(C)=C(C(=O)OC)C(c2ccccc2)N2C(=O)[C@](O)(C(=O)OC)CC(C(C)=O)=C12 (stereo partly specified)	inactive	-13.9% [at 11.4 µM] (inactive)	inactive	inactive	–	–
CC(C)CN1CCc2nc(-c3ccccc3)c3c(c2CC1)COC(C)C3 (stereo unspecified)	inactive	-18.5% [at 11.4 µM] (inactive)	inactive	inactive	–	–
CCOC(=O)[C@]1(C(NC(=O)OC)c2cccc(C)c2)CCCC1=O (stereo partly specified)	inactive	-23.1% [at 11.4 µM] (inactive)	inactive	inactive	–	–
CCC(=O)CC(NC(=O)OC)c1ccc(F)cc1 (stereo unspecified)	inactive	-17.9% [at 11.4 µM] (inactive)	inactive	inactive	–	–
COc1cc(C2c3[nH]c4ccccc4c3CC3C(=O)N4C(Cc5c([nH]c6ccccc56)C4c4cc(OC)c(OC)c(OC)c4)C(=O)N32)cc(OC)c1OC (stereo unspecified)	inactive	-16.6% [at 11.4 µM] (inactive)	inactive	inactive	–	–
CCOC(=O)[C@]1(C(/C=C/c2ccco2)NC(=O)OC)CCCC1=O (stereo partly specified)	inactive	-21.5% [at 11.4 µM] (inactive)	inactive	inactive	–	–
CCOP(=O)(CC(C(C)=O)C(O)c1ccccc1)OCC (stereo unspecified)	inactive	-15.8% [at 11.4 µM] (inactive)	inactive	inactive	–	–
CCC(=O)[C@@]1(O)C(=O)N2C(=C3C(=O)OCCC31)N(Cc1ccccc1)C(C)=C(C(=O)OC)C2c1ccccc1 (stereo partly specified)	inactive	-16% [at 11.4 µM] (inactive)	inactive	inactive	–	–
OCC1OC(C#Cc2ccccc2)C=CC1OCc1ccccc1 (stereo unspecified)	inactive	-24.2% [at 11.4 µM] (inactive)	inactive	0.0126 µM (active)	–	–
COC(=O)NC(/C(C(=O)OC)=C(\C)NCc1ccccc1)c1ccco1 (stereo unspecified)	inactive	-20.3% [at 11.4 µM] (inactive)	inactive	inactive	–	–

SMILES	Potency [1]	activity change, negative = inhibition [2]	Potency [3]	Potency [4]	Potency [2]	activity change, positive = activation [5]
COC(=O)NC(CC(C)=O)c1ccc(F)cc1 (stereo unspecified)	inactive	-12% [at 11.4 µM] (inactive)	inactive	inactive	–	–
COC(=O)CC1=COC2OCC3=CC[C@@H]1C32 (stereo partly specified)	inactive	-15.8% [at 11.4 µM] (inactive)	inactive	inactive	–	–
CC1CCC2C(=O)N3CCCC3C(=O)N2C1c1ccc(Br)cc1 (stereo unspecified)	631 nM (active) and inactive	-43.7% [at 11.4 µM] (inactive) and -27.2% [at 11.4 µM] (inactive)	inactive	inactive	–	–
CC1(C)OC(C(O)(c2cc(F)c(F)c(F)c2)c2cc(F)c(F)c(F)c2)C(C(O)(c2cc(F)c(F)c(F)c2)c2cc(F)c(F)c(F)c2)O1 (stereo unspecified)	inactive	-15% [at 11.4 µM] (inactive)	inactive	inactive	–	–
CC12C=C(/C=C/C=C/c3ccco3)C(C)(C1)C(/C=C/c1ccco1)CC2=O (stereo unspecified)	inactive	5.62% [at 11.4 µM] (inactive)	inactive	inactive	–	–
CCCCCCC/C=C/C1=CC2(C)CC1(C)C(CCCCCCC)CC2=O (stereo unspecified)	inactive	-15% [at 11.4 µM] (inactive)	inactive	inactive	–	–
COc1cc(O)c(C(=O)/C=C/c2ccccc2)c(O)c1	2 µM (active)	-28.7% [at 11.4 µM] (inactive)	inactive	1.58 µM (active)	–	–
CCCc1cc2c(c(=O)o1)C(O)C1OC1C2=O (stereo unspecified)	inactive	-24% [at 11.4 µM] (inactive)	inactive	inactive	–	–
COC(=O)C/C=C/C(C)C(OC)c1ccccc1Br (stereo unspecified)	inactive	-5.95% [at 11.4 µM] (inactive)	inactive	inactive	–	–
Cc1ccccc1OC1C=CC(c2ccccc2)OC1CO (stereo unspecified)	inactive	-11.7% [at 11.4 µM] (inactive)	inactive	5.01 µM (active)	–	–
O=C(/C=C/c1ccccc1)N1CCCC1CO (stereo unspecified)	inactive	-20.7% [at 11.4 µM] (inactive)	inactive	inactive	–	–
COC(=O)NC(c1ccco1)[C@@]1(C(=O)OC)CCCC1=O (stereo partly specified)	inactive	-10.6% [at 11.4 µM] (inactive)	inactive	inactive	–	–
COC(=O)NC(CC(C)=O)c1ccccc1 (stereo unspecified)	inactive	-12.9% [at 11.4 µM] (inactive)	inactive	inactive	–	–
CC(=O)Nc1ccc(C2NC(C(=O)O)CCC2C)cc1 (stereo unspecified)	inactive	-21% [at 11.4 µM] (inactive)	inactive	inactive	–	–
COCC#Cc1ccc(C2NC(C(=O)O)CCC2C)cc1 (stereo unspecified)	inactive	-8.92% [at 11.4 µM] (inactive)	inactive	inactive	–	–
COC(=O)NC(CC(C)=O)c1cccc(C(F)(F)F)c1 (stereo unspecified)	inactive	-14.1% [at 11.4 µM] (inactive)	inactive	inactive	–	–
CC1CCC(C(=O)O)NC1c1ccc(-c2ccco2)cc1 (stereo unspecified)	inactive	-4.5% [at 11.4 µM] (inactive)	inactive	inactive	–	–
CC1CCC(C(=O)O)NC1c1cccc(N2CCOCC2)c1 (stereo unspecified)	inactive	-10.3% [at 11.4 µM] (inactive)	inactive	inactive	–	–
C=C(C)CC1(c2ccccc2)Oc2ccccc2-c2nc3cc(Cl)c(Cl)cc3nc21 (stereo unspecified)	inactive	-4.89% [at 11.4 µM] (inactive)	inactive	inactive	–	–

SMILES	Potency [1]	activity change, negative = inhibition [2]	Potency [3]	Potency [4]	Potency [2]	activity change, positive = activation [5]
COC(=O)NC(/C=C/c1ccco1)[C@@]1(C(=O)OC)CCCC1=O (stereo partly specified)	inactive	2.43% [at 11.4 µM] (inactive)	inactive	inactive	–	–
COC(=O)NC(CC(C)=O)c1cccc(C)c1 (stereo unspecified)	inactive	-19.5% [at 11.4 µM] (inactive)	inactive	inactive	–	–
COC(=O)NC(CC(C)=O)c1cccc(F)c1 (stereo unspecified)	inactive	-53.6% [at 11.4 µM] (inactive)	inactive	inactive	–	–
COc1cccc(C2NC(C(=O)O)CCC2C)c1 (stereo unspecified)	inactive	-16.8% [at 11.4 µM] (inactive)	inactive	inactive	–	–
CC1CCC2C(=O)N3C(CCC(C)[C@@H]3c3ccc(-c4ccco4)cc3)C(=O)N2C1c1cccc(N2CCCC2=O)c1 (stereo partly specified)	inactive	13.4% [at 11.4 µM] (inactive)	inactive	inactive	–	–
CC(=O)OCC1OC(C#CCC2CCCCC2)C=CC1OC(C)=O (stereo unspecified)	inactive	–	inactive	inactive	–	-56.3% [at 11.4 µM] (inactive)
C=C(C)C(O)/C=C/CCCCCCC (stereo unspecified)	inactive	–	inactive	inactive	–	-33.5% [at 11.4 µM] (inactive)
C=C(C)C(O)/C=C/c1ccccc1OC (stereo unspecified)	inactive	–	inactive	inactive	–	-35.5% [at 11.4 µM] (inactive)
C=CCC1(C)OC=Cc2nc3cc(Cl)c(Cl)cc3nc21 (stereo unspecified)	inactive	–	inactive	3.98 µM (active)	–	-59.2% [at 11.4 µM] (inactive)
C(#CC1C=CC2OC(c3ccccc3)OCC2O1)c1ccccc1 (stereo unspecified)	inactive	–	inactive	inactive	–	-40.5% [at 11.4 µM] (inactive)
COC(c1ccccc1)C(C)C(OC)C(C)C(OC)C(C)C(C)=O (stereo unspecified)	inactive	–	inactive	inactive	–	-36.1% [at 11.4 µM] (inactive)
O=C1OC(C2=CCCCC2)=NC12CC2	inactive	–	inactive	inactive	–	-40.2% [at 11.4 µM] (inactive)
COc1ccc(OC2C=CC(c3ccccc3)OC2CO)c(C(C)=O)c1 (stereo unspecified)	inactive	–	inactive	inactive	–	-57.7% [at 11.4 µM] (inactive)
COC(=O)[C@@H]1CC[C@H](C)[C@@H](c2ccc(C)cc2)N1C(=O)c1ccc(/C=N\OC[C@@H](O)[C@H]2O[C@H]3OC(C)(C)O[C@H]3[C@@H]2O)cc1	2.51 µM (active)	–	–	0.631 µM (active)	–	-58.3% [at 11.4 µM] (inactive)
C=CCOCC/C=C1/c2ccccc2C(OC)C1C (stereo unspecified)	inactive	–	–	3.98 µM (active)	–	-43.5% [at 11.4 µM] (inactive)
CCCCCCC1=Cc2cc(OC)c(OC)cc2C(CC(=O)/C=C/OC)O1 (stereo unspecified)	inactive	–	inactive	inactive	–	-40.4% [at 11.4 µM] (inactive)
CC1CCC2C(=O)OC(Cc3ccccc3)CN2C1c1ccc(Br)cc1 (stereo unspecified)	inactive	–	inactive	316 nM (active) and 3.16 µM (active)	–	-52.5% [at 11.4 µM] (inactive) and -47.1% [at 11.4 µM] (inactive)
CCN1C(C)=C(C(=O)OC)C(c2ccccc2)N2C(=O)[C@@]3(C(=O)OC)O[C@@]12C1C(=O)CCCC13 (stereo partly specified)	inactive	–	inactive	inactive	–	-36.9% [at 11.4 µM] (inactive)
